# Reference: PubChem BioAssay (NCATS)
# Unmarked numbers belong to inactive results. Activity calls are given as the source filed them. Calls come from the whole dose curve; as a rule, active = well fitted curve in the direction sought with a large enough effect; inconclusive = small, poorly fitted or top-dose-only effect, or another doubt; inactive = no such curve, though single readings can be large or run the other way.
# Biological target: Guanine nucleotide-binding protein G(i) subunit alpha-1 (Homo sapiens) (UniProt P63096)
# Sequence (P63096 whole entry, looked up): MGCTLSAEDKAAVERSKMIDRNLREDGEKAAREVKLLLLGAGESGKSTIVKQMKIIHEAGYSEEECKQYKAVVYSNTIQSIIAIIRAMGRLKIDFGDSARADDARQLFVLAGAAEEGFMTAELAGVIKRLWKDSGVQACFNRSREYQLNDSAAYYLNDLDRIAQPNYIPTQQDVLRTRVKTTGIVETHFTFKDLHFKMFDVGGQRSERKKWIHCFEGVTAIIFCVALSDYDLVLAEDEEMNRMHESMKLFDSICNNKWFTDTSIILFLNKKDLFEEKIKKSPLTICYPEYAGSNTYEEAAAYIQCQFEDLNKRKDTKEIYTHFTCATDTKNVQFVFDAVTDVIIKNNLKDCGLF
# Assay: qHTS Assay for Inhibitors of RGS12 GoLoco Motif Activity (Green Fluorophore) (AID 879);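 note: 0% = labeled peptide with Gαi1 and full inhibition = labeled peptide alone without protein; negative values mean loss of peptide binding seen as reduced polarization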
# Conditions: Galphai1/FITC-RGS12 GoLoco peptide, fluorescence polarization; series mostly up to 57.1 µM; activity, negative = inhibition: at the top concentration
# Method in brief: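 Fluorescence polarization assay: 50 nM Gαi1 with 10 nM FITC-labeled RGS12 GoLoco peptide in 10 mM Tris pH 7.5, 150 mM NaCl, 0.1 mM GDP, 0.05% NP40, 10 min at room temperature with compound.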
Compound,"activity, negative = inhibition [%]",Potency
COc1cc(CNC(=O)CCCCCCC(C)C)ccc1O,4.6,–
c1ccc2nc(C3=NCCN3)ccc2c1,6.62,–
CCCn1c(=O)c2[nH]c(-c3ccc(S(=O)(=O)O)cc3)nc2n(CCC)c1=O,-24.1,–
S=C(S)N1CCCC1,-12.6,–
CC(C)NC[C@H](O)COc1ccc(CC(N)=O)cc1,–,inactive
COC(=O)[C@H](NC(=O)c1cc(-c2ccccc2)nc2ccccc12)c1ccccc1,-24.4,–
N[C@@H](Cc1c[nH]c2ccccc12)C(=O)O,-5.56,–
Nn1nnc2ccccc21,-17.3,–
COc1ccc(C(=O)NCc2cccnc2)cc1C(=O)NCc1cccnc1,-5.42,–
N#C/C(=C\c1ccc(O)c(O)c1)C(=O)NCCCNC(=O)/C(C#N)=C/c1ccc(O)c(O)c1,6.47,–
NCCCNCCCCNCCCN,-9.18,–
O=c1oc(Cl)c(Cl)c2ccccc12,2.73,–
COc1cc(CC(=O)O)ccc1O,2.49,–
O=c1cc(-c2ccccc2)[nH]c2nc(Cl)ccc12,-17.6,–
C=CCn1c(=O)c2c(nc(-c3ccc(S(=O)(=O)O)cc3)n2C)n(C)c1=O,11.2,–
C[N+](C)(C)CC=O,4.53,–
COc1ccc(CCN(C)CCc2ccc(OC)c(OC)c2)cc1OC,-2.19,–
CCCCCCC/C=C\CCCCCCCCC(=O)O,-6.46,–
NS(=O)(=O)c1cccc2c1c([N+](=O)[O-])cc1nc(O)c(O)nc12,-18.4,–
NC(=Nc1ccccc1)NC(=O)c1nc(Cl)c(N)nc1N,-8.78,–
O=c1ccc2c(OCCCCc3ccccc3)c3ccoc3cc2o1,-11.8,–
O=c1onc2n1-c1cc(Br)ccc1OC2,6.76,–
